# Several values for one entry are separate records, joined by “and”; a condition that tells them apart may be missing. Identical values can stand only once. Results filed as inconclusive are left out. Activity calls are given as the source filed them. Unless noted, the limit is not given here; nearly all actives have AC50 up to about 30 µM.
# Assays:
# [1] = stimulators of nuclear beta-catenin in C2C12, primary screen, imaging, WNT3A-conditioned medium, mouse C2C12, NPC library (AID 1117326; in the data active = nuclear beta-catenin stimulation mostly above about 4.2%, no sharp cut-off; inactive = mostly below about 10%; also: reference of the scale not given here); conditions: stronger effect = higher value
# [2] = stimulators of insulin release from INS-1E, primary screen, cell-based, 5 mM glucose, NPC library (AID 1117329;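 active = compound raises insulin release from rat beta cells at 5 mM glucose, no numeric limit stated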; also: reference of the scale not given here); conditions: rat INS-1E insulin secretion, at 10 µM, stronger effect = higher value
# [3] = growth inhibition of GSK3B-pretreated HCT116 cells – cell-based, CellTiter-Glo, 0.2 to 20 µM (AID 1117336;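 active = compounds lowering colon cancer cell viability after pretreatment blocking the GSK3B kinase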); conditions: HCT116 viability after GSK3B inhibitor, at 20 µM, stronger effect = higher value
# [4] = inhibition of endothelial tube formation, primary screen, imaging, VEGF stimulated, CD31 staining, tube area, NPC library (AID 1117340;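 active = compound that reduces growth-factor-driven endothelial tube area in a mixed cell culture, no cutoff stated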); conditions: VEGF-stimulated ADSC/ECFC co-culture, at 10 µM, stronger effect = higher value
# [5] = glucagon-like peptide 1 release enhancers, primary assay, NCI-H716 cell line, NPC library (AID 1117341;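 active = compound raises GLP1 secretion from the human gut endocrine cells, with no numeric limit stated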; also: reference of the scale not given here); conditions: NCI-H716 cells, at 10 µM, stronger effect = higher value
# [6] = HCT116 colon cancer cell growth inhibition, primary screen, CellTiter-Glo luminescence, NPC library (AID 1117342;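 active = compounds that lower survival of HCT116 colon cancer cells in the luminescence readout, no numeric limit stated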); conditions: at 20 µM (top of the series)
# [7] = CellTiter-Glo luminescent readout of SW480 viability loss, NPC library primary (AID 1117343;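 active = compounds that lower viability of the colon cancer cells in the luminescence readout, with no numeric limit stated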); conditions: CellTiter-Glo luminescence; at 20 µM (top of the series) unless noted
# [8] = decreased DLD-1 cellular survival, CellTiter-Glo luminescent readout, NPC compound collection, primary HTS (AID 1117346;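 active = compounds that lower survival of DLD-1 colon cancer cells in the luminescence readout, no cutoff given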); conditions: DLD-1 viability, CellTiter-Glo luminescence; at 20 µM (top of the series)
# [9] = growth inhibition of DIPG glioma cells, dose response, cell-based, JHH-DIPG-1, MIPE4.0, CellTiter-Glo, qHTS (AID 1347062; cut-off not given, nearly all actives have AC50 up to about 27 µM;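 as to AC50: cells exposed to compound for two days before readout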); conditions: JHH-DIPG-1 viability, CellTiter-Glo ATP luminescence
# [10] = growth inhibition of DIPG glioma cells, dose response, cell-based, SU-DIPG-IV, MIPE4.0, CellTiter-Glo, qHTS (AID 1347063); conditions: SU-DIPG-IV viability, CellTiter-Glo ATP luminescence;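 also: compound exposure lasted 48 hours before the viability readout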
# [11] = viability loss in pontine glioma line – cell-based, SU-DIPG-XXV, MIPE5.0, CellTiter-Glo, qHTS, dose response (AID 1347065; cut-off not given, nearly all actives have AC50 up to about 26 µM;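 also: cells exposed to compound for 48 hours before ATP readout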); conditions: CellTiter-Glo ATP luminescence
# [12] = JHH-DIPG-1 glioma cell viability, MIPE5.0 library, CellTiter-Glo luminescence, qHTS (AID 1347067; cut-off not given, nearly all actives have AC50 up to about 26 µM;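 also: cells exposed to compound for 48 hours before readout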); conditions: JHH-DIPG-1 glioma viability, CellTiter-Glo ATP luminescence
# [13] = SU-DIPG-XXV glioma cell viability, MIPE5.0 library, qHTS (AID 1347068; cut-off not given, nearly all actives have IC50 up to about 30 µM)
# [14] = sensitizers of A549 cells to miR-34 induction, primary screen, imaging, A549 dox-inducible miR-34, nuclei and caspase counts (AID 1347080;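 active = compounds whose cell count with miR-34 switched on is under 0.7 times the count with it off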); conditions: A549 miR-34 inducible, Hoechst nuclei count, 48 h
# [15] = phospholipid biosynthesis inhibitors in animal cells, primary screen, cell-based, LOPAC library, screen 4 (AID 1347384; call rule not given here); conditions: phospholipid biosynthesis inhibition screen, at 10 µM
# [16] = viability rescue of complex I mutant cybrids, primary screen, cell-based, galactose medium, ATP luminescence (AID 1645843;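 active = z-score of at least 1.8 in each of two replicates, scored against plate mean and spread of sample wells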;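 also: positive z means more ATP and so rescue of galactose-driven cybrid death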); conditions: complex I mutant cybrid cells, 72 h, stronger effect = higher value
# [17] = liver-stage malaria parasite growth inhibition, primary screen, cell-based, HepG2, luciferase luminescence, HepG2 viability (AID 624349; in the data active = parasite load remaining mostly below about 12%, no sharp cut-off; inactive = mostly above about 10%;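 also: 100% = mean of DMSO negative control wells on the same plate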); conditions: P. berghei liver stage in HepG2, luciferase luminescence, concentration not given here; parasite load remaining: stronger effect = lower value; viability: measured here: HepG2 viability without parasites
# [18] = survival rescue of mitochondrial mutant cells in low glucose, primary screen, MELAS cybrids, Rieske KO mouse fibroblasts, CellTiter-Glo (AID 1508586;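 active = mean z-score across replicates of 1.96 or higher in either the MELAS or the Rieske mutant cell line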;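 also: z relative to plate mean and SD of compound and empty wells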)
# [19] = SU-DIPG-VI glioma cell viability, MIPE4.0 library, CellTiter-Glo luminescence, qHTS (AID 1347066); conditions: CellTiter-Glo ATP luminescence;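 also: cells exposed to compound for 48 hours before readout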
# [20] = stronger effect = lower value, cell number ratio, induced over uninduced
# [21] = measured here: relative caspase fold change +Dox/-Dox
# [22] = measured here: total cells with miR-34 induction, stronger effect = lower value
# [23] = measured here: total cells without miR-34 induction
# [24] = MELAS cybrid survival, CellTiter-Glo 48 h, stronger effect = higher value
# [25] = Rieske KO mouse fibroblast survival, CellTiter-Glo 72 h
smiles,measurement,setting,value
NCCCC(N)(C(=O)O)C(F)F (stereo not given),nuclear beta-catenin stimulation,[1]; at 10 µM,-0.1% (inactive)
same,nuclear beta-catenin stimulation,"[1]; stimulation, at 2 µM",-0.3%
same,insulin secretion stimulation,[2],-2.2% (inactive)
same,viability decrease,[3],6.2% (inactive)
same,tube area decrease,[4],-6.3% (inactive)
same,GLP1 secretion stimulation,[5],2.8% (inactive)
same,inhibition of viability,[6],12.2% (inactive)
same,viability decrease (inhibition),[7],65.3% (active)
same,viability decrease (inhibition),[8],36% (inactive)
same,outcome,[9],inactive
same,outcome,[10],inactive
same,outcome,[11],inactive
same,outcome,[12],inactive
same,outcome,[13],inactive
same,fold change,[14]; [20],1.13 (inactive)
same,fold change,[14]; [21],0.834
same,cell count,[14]; [22],8420
same,cell count,[14]; [23],7470
same,outcome,[15],inactive
same,z-score,[16],0.11 (inactive)
CN1CCCN=C1/C=C/c1cccs1,parasite load remaining,[17],31.2% (inactive) and 87.7% (inactive)
same,viability,[17],47.1% and 90.3%
same,nuclear beta-catenin stimulation,[1]; at 10 µM,1.3% (inactive)
same,nuclear beta-catenin stimulation,"[1]; stimulation, at 2 µM",0%
same,insulin secretion stimulation,[2],0.75% (inactive)
same,viability decrease,[3],6.6% (inactive)
same,tube area decrease,[4],-9.9% (inactive)
same,GLP1 secretion stimulation,[5],1.8% (inactive)
same,inhibition of viability,[6],13.5% (inactive)
same,viability decrease (inhibition),[7],4.9% (inactive)
same,viability decrease (inhibition),[8],-4.2% (inactive)
same,outcome,[11],inactive
same,outcome,[12],inactive
same,outcome,[13],inactive
same,fold change,[14]; [20],0.92 (inactive)
same,fold change,[14]; [21],1.06
same,cell count,[14]; [22],9190
same,cell count,[14]; [23],9990
same,z-score,[18]; [24],0.267 (inactive)
same,z-score,[18]; [25],-0.214
Cc1cc(=O)c2c(O)c3c(O)cc(=O)c4c3c3c(cc(O)c1c23)C(C)(C)C=4O,nuclear beta-catenin stimulation,[1]; at 10 µM,46.6% (active)
same,nuclear beta-catenin stimulation,"[1]; stimulation, at 2 µM",68.1%
same,insulin secretion stimulation,[2],0.4% (inactive)
same,viability decrease,[3],117% (active)
same,tube area decrease,[4],54.9% (active)
same,GLP1 secretion stimulation,[5],8% (inactive)
same,inhibition of viability,[6],124% (active)
same,viability decrease (inhibition),[7],158% (active)
same,viability decrease (inhibition),[8],101% (active)
same,AC50,[9],743 nM (active)
same,AC50,[10],469 nM (active)
same,AC50,[19],105 nM (active)
COc1ccc(-c2ccc3cc(C(=O)O)ccc3c2)cc1C12CC3CC(CC(C3)C1)C2,nuclear beta-catenin stimulation,[1]; at 10 µM,21.9% (inactive)
same,nuclear beta-catenin stimulation,"[1]; stimulation, at 2 µM",32.2%
same,insulin secretion stimulation,[2],0.9% (inactive)
same,viability decrease,[3],118% (active)
same,tube area decrease,[4],99.5% (active)
same,GLP1 secretion stimulation,[5],-2.3% (inactive)
same,inhibition of viability,[6],123% (active)
same,viability decrease (inhibition),[7],159% (active)
same,viability decrease (inhibition),[8],102% (active)
same,outcome,[9],inactive
same,outcome,[10],inactive
same,outcome,[19],inactive
same,outcome,[13],inactive
same,fold change,[14]; [20],1.08 (inactive) and 1.16 (inactive)
same,fold change,[14]; [21],0.775 and 0.908
same,cell count,[14]; [22],1330 and 1240
same,cell count,[14]; [23],1230 and 1070
same,z-score,[18]; [24],-0.222 (inactive) and -1.26 (inactive)
same,z-score,[18]; [25],0.947 and 0.282
Cc1nnc(C(=O)NC(C)(C)c2nc(C(=O)NCc3ccc(F)cc3)c(O)c(=O)n2C)o1,nuclear beta-catenin stimulation,[1]; at 10 µM,-0.2% (inactive)
same,nuclear beta-catenin stimulation,"[1]; stimulation, at 2 µM",0.5%
same,insulin secretion stimulation,[2],2.5% (inactive)
same,viability decrease,[3],-5.9% (inactive)
same,tube area decrease,[4],13.9% (inactive)
same,GLP1 secretion stimulation,[5],-0.3% (inactive)
same,inhibition of viability,[6],1% (inactive)
same,viability decrease (inhibition),[7],31.6% (inactive)
same,viability decrease (inhibition),[8],6.7% (inactive)
same,outcome,[10],inactive
same,outcome,[11],inactive
same,outcome,[19],inactive
same,outcome,[13],inactive
same,fold change,[14]; [20],0.902 (inactive)
same,fold change,[14]; [21],1.04
same,cell count,[14]; [22],7710
same,cell count,[14]; [23],8560
same,z-score,[18]; [24],-0.159 (inactive)
same,z-score,[18]; [25],-0.0651

# Source: PubChem BioAssay
